Screening results from PubChem BioAssay.
12-LOX inh = inhibitors of human 12S-lipoxygenase ALOX12. 1.1% of 580,000 active. AID 1671190. purified 12hLO, xylenol orange hydroperoxide absorbance. P18054. Potency, µM (titrated, usually from 108 µM), inactives show top-dose activity change, negative = inhibition, actives largely listed as inhibitors; active means well fitted inhibition curve with a large enough effect; inconclusive means small, poorly fitted or top-dose-only effect, or another doubt; inactive means no such curve, though single readings can be large or run the other way; further: potency means the concentration at half of the fitted maximal effect; on the % scale 0 is the no-effect control and ±100 the full control effect
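Hydroperoxide product was detected by ferrous iron/xylenol orange as the 573 to 405 nm absorbance ratio. Arachidonic acid at 40 uM (final) was turned over for 30 min at room temperature by 150 nM human 12hLO, pH 7.0 Hepes buffer, after 15 min compound preincubation.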
Chronic BCR inh = inhibitors of chronic active B-cell receptor signaling. ABC-DLBCL IkBa-CBG/CBR reporter, luminescence ratio, 4 h. Potency, µM (doses to about 46.1 µM), inactives show at the highest dose activity change, negative = inhibition, most hits filed as inhibitors. 0.05% of 340,000 active. AID 493014; active means well fitted inhibition curve with a large enough effect in the signal ratio, with a control signal flat, not every such curve was filed as active; inconclusive means small, poorly fitted or top-dose-only effect, or effect the other way, or a change in a side signal; the % refers to the signal ratio;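 further: potency means the concentration at half of the fitted maximal effect; plate controls were basal doxycycline-induced cells for no effect and cells given 10 µM MG132 for full effect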
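TMD8 human ABC-DLBCL cells with doxycycline-inducible IκBα–green luciferase fusion and unfused red luciferase, in 0.5% FBS medium; compounds up to 46 uM, 4 h at 37C. Green/red luminescence ratio, filter-overlap corrected, fitted to concentration-response curves.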
hERG WT inh = KCNH2 (human, wildtype) channel inhibition; U2OS, BacMam KCNH2, thallium flux FluxOr; active compounds read low; activity change, % at 1.84 µM; 0.37% of 340,000 active; AID 720551;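 active means maximum activity change below -70%; inconclusive means maximum activity change between -70% and -50%; inactive means maximum activity change above -50%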; further: on the % scale 0 is the no-effect control and ±100 the full control effect
Target sequence (Q12809 whole entry, looked up): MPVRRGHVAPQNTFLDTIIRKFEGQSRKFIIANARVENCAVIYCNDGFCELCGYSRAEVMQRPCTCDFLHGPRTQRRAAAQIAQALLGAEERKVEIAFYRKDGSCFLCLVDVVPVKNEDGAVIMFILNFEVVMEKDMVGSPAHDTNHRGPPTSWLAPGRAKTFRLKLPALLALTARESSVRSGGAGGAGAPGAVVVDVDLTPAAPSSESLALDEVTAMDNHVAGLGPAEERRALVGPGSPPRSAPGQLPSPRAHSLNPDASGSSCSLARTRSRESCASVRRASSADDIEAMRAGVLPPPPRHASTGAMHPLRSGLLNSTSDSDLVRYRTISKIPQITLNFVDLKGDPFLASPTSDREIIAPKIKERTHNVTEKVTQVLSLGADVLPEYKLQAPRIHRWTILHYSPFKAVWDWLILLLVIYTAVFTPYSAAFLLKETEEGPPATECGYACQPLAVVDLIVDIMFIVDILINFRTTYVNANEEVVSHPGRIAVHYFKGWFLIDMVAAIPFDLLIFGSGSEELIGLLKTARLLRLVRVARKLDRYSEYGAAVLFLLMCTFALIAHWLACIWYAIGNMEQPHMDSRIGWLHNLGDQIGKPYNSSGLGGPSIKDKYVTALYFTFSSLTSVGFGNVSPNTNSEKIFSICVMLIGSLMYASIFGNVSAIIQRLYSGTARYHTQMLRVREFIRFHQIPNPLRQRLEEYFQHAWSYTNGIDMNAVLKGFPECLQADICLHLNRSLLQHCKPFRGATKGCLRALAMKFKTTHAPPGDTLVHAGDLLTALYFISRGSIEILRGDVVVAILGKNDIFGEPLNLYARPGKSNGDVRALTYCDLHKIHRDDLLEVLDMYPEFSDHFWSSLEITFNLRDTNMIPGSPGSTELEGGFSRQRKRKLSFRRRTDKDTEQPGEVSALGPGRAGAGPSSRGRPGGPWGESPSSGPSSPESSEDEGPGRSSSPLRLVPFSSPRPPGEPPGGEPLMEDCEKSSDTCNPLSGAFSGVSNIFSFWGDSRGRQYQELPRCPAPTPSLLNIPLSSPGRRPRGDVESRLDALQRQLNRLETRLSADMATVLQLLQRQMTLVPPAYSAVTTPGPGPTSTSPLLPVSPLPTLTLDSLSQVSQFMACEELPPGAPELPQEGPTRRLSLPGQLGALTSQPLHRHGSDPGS
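U2OS cells were transduced with wild-type KCNH2 virus (2.03 x 10^8 / mL) for 4 h at room temperature, then cultured overnight at 37 C. Thallium flux was read with FluxOr dye. Rate constants were normalized to DMSO controls.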
ClpP mod = qHTS Assay for Activators of ClpP; purified B. subtilis ClpP, FRET peptide cleavage, 20 min; AID 651965, 2013; Potency, µM (titrated, usually from 57.5 µM), inactives show top-dose activity change, negative = active; 1.9% of 340,000 active; ATP-dependent Clp protease proteolytic subunit (Bacillus subtilis (strain 168)), P80244; active means well fitted falling curve with a large enough effect; inconclusive means small, poorly fitted or top-dose-only effect; inactive means no such curve, though single readings can be large or run the other way; further: potency means the concentration at half of the fitted maximal effect; the source files actives as falling curves though it sought activators and does not explain the sign; nearly all actives have a fitted effect of over 65% in size
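Purified B. subtilis ClpP, 10 microg/mL final in Tris/HCl pH8 with KCl, BSA, glycerol and Tween-20, cleaved an Abz/nitrotyrosine-quenched decapeptide. Fluorescence (ex 320, em 430) was read at 0 and 20 min at room temperature. Delta was normalized to 5.8 microM ADEP and DMSO/no-enzyme controls.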
KCNH2 3.1 inh = blocks the human KCNH2 3.1 channel isoform. U2OS KCNH2 3.1, thallium flux FluxOr; active compounds read low. activity change, % (tested at about 1.8 µM). AID 720553. 0.95% of 340,000 active;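 active means maximum activity change below -70%; inconclusive means maximum activity change from -70% to -50%; inactive means maximum activity change above -50%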;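 further: thallium influx rate constant from kinetic fluorescence after stimulation buffer; on the % scale 0 is the no-effect control and ±100 the full control effect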
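Steps: virus added to U2OS suspension (4 h, RT, dark); medium with 10% FBS added, cells plated, 37 C overnight; FluxOr/Red40 loading buffer 45 min RT; stimulation buffer, 2 min kinetic read; rate constant normalized.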
LDHA inh = blocks human lactate dehydrogenase A. P00338. purified LDHA, NADH/diaphorase-resazurin fluorescence; active compounds read low. activity change, % (values are at about 110 or 230 µM). 0.15% of 480,000 active; in the data active means activity change below about -30%; inconclusive means mostly about -25% to -30%;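 further: plate controls were DMSO wells for no effect and wells without enzyme for full effect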
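Resorufin fluorescence (ex540/em590), read at 0 and 20 min after diaphorase/resazurin addition, reports the NADH left after a 5 min room-temperature reaction of 2 nM human LDH5 with 0.06 mM NADH and 0.2 mM pyruvate.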
* hit, by the source's call; u = inconclusive; x = no result given; ! = not confirmed by another sample; [ ] = remark or other dose. An excerpt weighted towards active compounds, which were near 3% of everything screened.

SMILES	12-LOX inh	Chronic BCR inh	hERG WT inh	ClpP mod	KCNH2 3.1 inh	LDHA inh
COC(=O)c1cc(Cl)c(NC(=O)/C=C/c2ccc(OC)c(OC)c2)cc1OC	-20%	9%	-3	28µM*	3	-7
Cc1cc2oc(C(=O)NC3CCS(=O)(=O)C3)c(C)c2cc1C (stereo not given)	144%	u	5	28µM*	1	-3
CCn1c(SCc2ccccc2F)nc2cc(S(N)(=O)=O)ccc21	-18%	x	x	x	x	10
CC(=O)N(C(C)=O)c1ncnc2c1c(-c1ccc(Cl)cc1)nn2C(C)(C)C	-12%	-10%	-5	10%	-10	-48*
CC(C)NC(=O)c1ccccc1OCC1CCCN(C2CCCC2)C1 (stereo not given)	4%	x	x	x	x	x
CSc1ccc(C2N=C(c3ccccc3)NO2)cc1 (stereo not given)	x	u	-1	x	1	14
O=c1c2ccccc2nc2sc(Nc3cccc(Br)c3)nn12	x	x	x	x	x	-8
COCCNC(=O)[C@@H]1C[C@H](Oc2cccnc2)CN1C(=O)c1cnc(C)cn1	4%	x	x	x	x	x
O=C(c1ccoc1)N1CCCC(CO)(CCCc2ccccc2)C1 (stereo not given)	x	1%	-16	0%	-155*	1
Nc1c(C(=O)Nc2ccc(S(=O)(=O)N3CCCC3)cc2)sc2nc3cc4c(cc3cc12)CCC4	u	19%	1	25µM*	5	-2
CCc1ccc2c(CN(C)CCOc3ccc(F)cc3)cc(=O)oc2c1	45µM*	x	x	x	x	-2
Cc1ccc(CN2CCCN(C(=O)c3nn(C)c(=O)c4ccccc34)CC2)cc1	-43%	x	x	x	x	1
Cc1ccsc1[C@@H]1CCN(Cc2ccc(C#CC(C)(C)O)cc2)C[C@H]1O	45µM*	x	x	x	x	x
CC1(C)Cc2nc3oc4c(NCCCN5CCOCC5)ncnc4c3cc2CO1	-7%	-8%	-8	x	-9	-8
Cc1cccc(C(=O)NC(=S)Nc2ccc(Cc3ccncc3)cc2)c1	45µM*	u	-6	-2%	2	1
Cc1cc(F)ccc1S(=O)(=O)Nc1ccc(N2CCCC2)c(F)c1	4µM*	x	x	x	x	10
COc1ccccc1NC(=O)N1CCC(c2nc3cc(C)c(C)cc3[nH]2)CC1	-3%	18µM*	14	-6%	-23	5
O=C(NCc1cccn1Cc1ccccc1)NC12CC3CC(CC(C3)C1)C2	-27%	x	x	x	x	-10
CCN(c1ccccc1)S(=O)(=O)c1ccc(OCc2c(C)noc2C)cc1	0%	-1%	6	0%	9	-2
O=C(NC(=S)Nc1ccc(Cc2ccncc2)cc1)c1ccccc1	u	u	-5	33%	-17	-11
Cn1nc(C(=O)NC2CCc3nn(CC4CC4)c(=O)n3CC2)c2ccccc21 (stereo not given)	49%	x	x	x	x	x
CC(=NNC(=S)N1CCC1)c1ccccn1	50µM*	x	5	-21%	1	2
O=C(c1c[nH]c2ccccc12)N1CCC2(CC1)CNS(=O)(=O)c1cccnc1O2	6%[6.33 µM]	x	x	x	x	x
COc1cc(OC)cc(-c2nnc(Nc3nc4c(F)cccc4s3)o2)c1	24%	-3%	2	u	12	-2
Cc1c(CN2CCC(n3nccc3NC(=O)C3CC3)CC2)[nH]c2ccccc12	15%	-2%	-21	-14%	-74*	-3
SMILES	12-LOX inh	Chronic BCR inh	hERG WT inh	ClpP mod	KCNH2 3.1 inh	LDHA inh
Cc1ccc(NC(=O)c2cc(NC(=O)c3ccco3)ccc2N2CCOCC2)cc1	0%	u	-4	-3%	-3	-15
Cc1cc2c(cc1C)CSC(c1c(O)ccc3cc(Br)ccc13)SC2	0.79µM*	x	x	x	x	6
CN1CCN(C(=O)Cn2ccc3c(Cl)cccc32)CC1	3%	x	x	x	x	6
CC(=O)OC(CC(=O)O)C[N+](C)(C)C (stereo not given)	-3%	0%	-6	2%	3	-6
CC(C)CCNC(=O)C1CCN(S(=O)(=O)c2ccc(-n3cnnn3)cc2)CC1	-23%	1%	22	32µM*	13	-8
O=[N+]([O-])c1ccc(O)c(C=Nc2ccc3c(c2)OCO3)c1	-11%	u	-7	x	1	18
O=C(CSc1nc(C(F)(F)F)nc2ccccc12)Nc1ccc(O)cc1	u	x	x	x	x	-3
CCOc1cc(-c2sc(Nc3ccccc3)n[n+]2-c2ccc(F)cc2)ccc1OC	-27%	1%	1	-3%	-13	-3
Oc1ccc(C2CC3CC2C2C=CCC32)cc1 (stereo not given)	u	x	x	x	x	-1
Cn1cc(CNCCCn2ncc3ccccc32)c(-c2ccccc2F)n1	16%	2%	14	-7%	-97*	-4
O=C(Nc1nnc(CSCc2ccc(Cl)cc2)s1)c1cccc([N+](=O)[O-])c1	-2%	u	-7	25µM*	-7	-4
CC1(C)CC(=O)C2=C(C1)Nc1ccccc1NC2c1cccc(F)c1 (stereo not given)	11µM*	-7%	2	0%	3	2
O=C(NC1(c2ccccc2)CCC1)c1cc(=O)[nH]c2ccccc12	11µM*	x	x	x	x	0
CCOc1ccccc1CN1CCNC(=O)C1CC(=O)N(C)Cc1cnccn1 (stereo not given)	0%	1%	9	0%	-115*	-1
CCCCCCCc1ccc(-c2ccc(OC(F)(F)F)cc2)nc1	47%	x	x	x	x	5
Cc1cc(F)ccc1S(=O)(=O)Nc1c(C)n(C)n(-c2ccccc2)c1=O	23%	-2%	-8	3%	-74*	2
CN(C)c1ccc(C=Nc2ccc(Nc3ccccc3)cc2)cc1	7.9µM*	x	x	x	x	8
CCOc1cccc2sc(N(CCCN(C)C)C(=O)c3ccc(S(=O)(=O)N(C)Cc4ccccc4)cc3)nc12	u	u	-74*	39%	x	-5
CC(=O)c1cc(Cc2csc(C(C)=O)c2)cs1	-4%	u	10	1%	0	-9
COc1cc2cc(C(c3nnnn3C3CCCC3)N3CCCCC3)c(=O)[nH]c2cc1OC (stereo not given)	7%	-3%	-5	22µM*	3	0
CC1CCN(c2oc(-c3cccc4ccccc34)nc2C#N)CC1	-14%	4%	5	5.6µM*	16	-2
CNC(=O)CCn1ncc2cc(OC3CCc4cccc(-c5ccc(O)c(F)c5)c43)ccc21 (stereo not given)	50µM*	x	x	x	x	x
